# Screening results from PubChem BioAssay.
# FAS TE block = FAS thioesterase (human) inhibition; recombinant FAS-TE, OMFH fluorogenic substrate, fluorescence endpoint; inhibition, % at 15 µM; 0.67% of 360,000 active; AID 602261;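 active = compounds whose normalised, plate-corrected inhibition of enzyme fluorescence in the single-dose primary screen is 50% or more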;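 note: 0% = DMSO with enzyme and 100% = substrate without enzyme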
# p97 ATPase inh = inhibitors of human p97 ATPase; recombinant p97 ATPase, Kinase-Glo ATP luminescence, 3 h; inhibition, % at 8 µM; AID 1481; 0.42% of 220,000 active; P55072; in the data active = inhibition above about 15%;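 note: 0% = DMSO vehicle and 100% = wells lacking enzyme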
# SUMO HTRF inh = inhibitors of human SUMOylation (UBC9); P63279; HTRF SUMOylation assay, SAE1/SAE2 + UBC9, in vitro; AID 2006; 0.36% of 290,000 active; inhibition, % at 35 µM; in the data active = inhibition above about 50%, passing the limit was not always enough
# Furin inh = human furin inhibition; 0.061% of 220,000 active; P09958; inhibition, % at 20 µM or 30 µM; AID 463115; purified furin, fluorogenic substrate cleavage; in the data active = inhibition above about 25%
# DTT redox prof = compounds producing H2O2 with reducing agent – biochemical, NIH compound library profiling, artefact control for MLSCN library redox annotation, primary screen; DTT-dependent redox cycling H2O2, phenol red/HRP absorbance; 100% = 100 µM peroxide control, 0% = buffer; activation, % at 10 µM; 0.03% of 200,000 active;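 active = activation of at least 50% relative to the plate's high and low controls in the primary single-dose screen; inactive = activation below 50%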;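 note: compound incubated with DTT at 0.8 mM final as the reducing agent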
# PKD1 inh = inhibitors of human PKD1 kinase. PKD1 kinase fluorescence polarization assay. inhibition, % (no concentration beside the values). 0.056% of 200,000 active. AID 797; in the data active = inhibition above about 50%
# * = called active by the depositor; . = not tested or not shown. In the library only some 1.2% were active in any assay of this set; here they are far more common.
SMILES,FAS TE block,p97 ATPase inh,SUMO HTRF inh,Furin inh,DTT redox prof,PKD1 inh
Cc1cccc(NC(=O)/C(C#N)=C/c2cn(CC(=O)NCc3ccco3)c3ccccc23)c1C,-7,-3,58*,-7,0,-3
O=C(Nc1ccccc1O)c1cc(S(=O)(=O)N2CCOCC2)ccc1Cl,-12,7,-2,-23,1,-12
O=C(Nc1ccccc1)N(CCN1CCOCC1)Cc1ccccc1F,-4,2,18,30*,0,-6
O=C(Nc1nc(-c2ccccc2)cs1)C1CCCCN1S(=O)(=O)c1ccc(Cl)cc1 (configuration not stated),36,6,-14,-6,0,1
Nc1ccc(C(=O)N2CCN(S(=O)(=O)c3ccc(Cl)s3)CC2)cc1[N+](=O)[O-],10,.,.,.,.,.
O=C(CSc1ccccn1)Nc1ccc2c(c1)C(=O)c1ccccc1C2=O,-8,1,38,-18,0,2
Cc1cc(C)nc(SCc2ccc(C(=O)N/N=C/c3cccc(O)c3O)cc2)n1,8,15*,35,-20,1,-2
Cc1ccnc(Sc2ccc([N+](=O)[O-])cc2[N+](=O)[O-])n1,10,16*,11,-13,-1,2
CCC1CCCCN1CCCNC(=O)c1ccc2c(c1)N(Cc1c(F)cccc1Cl)C(=O)CS2 (configuration not stated),0,.,.,.,.,.
N=c1c2cn[nH]c2nc(SCC(=O)c2ccc(Br)cc2)n1-c1ccc(Br)cc1,-2,1,54*,-28,0,-2
CC1(C(=O)NCc2ccccc2Br)CCN1C(=O)Cc1ccc(-c2ccccc2)cc1 (configuration not stated),22,.,.,.,.,.
O=C(NCCN1C(=O)S/C(=C\c2ccc(F)cc2)C1=O)C1CCN(S(=O)(=O)c2cccs2)CC1,21,1,9,-19,0,1
CCn1c(N)nc2c1c(=O)n(C)c(=O)n2C,-6,-2,-16,-26,-2,-2
NC(=O)CC[C@@H]1NC(=O)[C@H](CO)NC(=O)c2cc([N+](=O)[O-])cc(I)c2NCCC[C@@H](C(N)=O)NC(=O)[C@H](Cc2ccc(O)cc2)NC1=O,.,18*,14,-13,1,3
Cc1cc2cc(CNS(=O)(=O)c3ccc4ccccc4c3)ccc2n1C,-5,0,-30,-2,0,7
Cc1ccc(-c2cnc(C(O)c3ccc(Cl)cc3C)[nH]2)cc1 (configuration not stated),1,.,.,.,.,.
Cc1cccc(NC(=O)Cn2c(O)c(N=NC(=O)c3ccccc3O)c3ccccc32)c1,-11,3,54*,-7,0,12
COc1ccc(N(C(=O)CCl)C(C(=O)NCCc2ccccc2)c2cccs2)cc1 (configuration not stated),63*,-6,4,-7,2,-4
COc1ccccc1C(=O)Nc1sc2c(c1C(=O)NCc1ccco1)CCCC2,0,4,61*,-32,1,-4
C[C@H](NC(=O)c1[nH]cnc1C(=O)Nc1ccccc1)c1ccccc1,22,.,.,.,.,.
O=C(c1cc(COc2ccc(F)cc2Cl)on1)N1CC2C[C@@H]3CC1C[C@H](C2)C3,22,.,.,.,.,.
O=C(N/N=C/c1cc(Cl)cc(Cl)c1O)c1ccncc1,18,8,58*,-19,.,.
CCOc1cc(/C=C2\C(=O)N(c3cccc(C(=O)O)c3)N=C2C(F)(F)F)ccc1OCC(=O)Nc1ccccc1OC,.,.,73*,.,.,.
O=C(O)c1ccc(CSc2nc3ccccc3c(=O)n2-c2ccccc2)cc1,-2,.,-9,.,.,.
COc1cc2c(cc1NC(=O)COC(=O)/C=C/c1ccc([N+](=O)[O-])cc1)oc1ccccc12,22,15*,-1,-29,.,.
SMILES,FAS TE block,p97 ATPase inh,SUMO HTRF inh,Furin inh,DTT redox prof,PKD1 inh
COc1cc(/C=C2\SC(=S)NC2=O)ccc1OS(=O)(=O)c1ccccc1,.,-4,23,0,0,-14
Cn1nccc1NC(=O)Nc1cccc(Br)c1,-4,.,65*,.,.,.
CC(=O)N1CCC(N(CCCOC(C)C)S(=O)(=O)c2ccc([N+](=O)[O-])cc2)CC1,0,.,-8,.,.,.
CCOc1ccc(NC(=O)CN(C)C(=O)c2ccc(OCC(=O)N3CCOCC3)c(OC)c2)cc1OCC,-12,.,.,.,.,.
CCCC1NC(C(=O)O)Cc2c1[nH]c1ccccc21 (configuration not stated),-3,.,7,.,.,.
COc1ccc(-c2nc3ccc([N+](=O)[O-])cc3[nH]2)cc1,16,-4,55*,-2,0,-4
CC(C)COC(=O)N1CCCCC1c1cc(C(=O)N2CCOCC2)no1 (configuration not stated),-5,.,.,.,.,.
